18 molecules from PubChem BioAssay (EPA / NIEHS) can be followed below.

Assay [1] in a line: CCTE_Shafer_MEA_acute_network_burst_percentage: CCTE's Neural Acute Assay for Percentage of Network Bursts, Shafer Lab (AID 2284022).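 Also: curves fitted for loss so actives lower network burst percentage.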 In short, it runs like this:
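Readout is the fraction of spikes falling in network bursts, expressed as per-well percent change from a 40-min pre-exposure baseline. Primary rat cortical neurons on MEA were exposed to 0.03-40 uM compound on DIV 13 or 15 and recorded for 40 min at 37 C.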

The nature of assay [2]: CCTE_Shafer_MEA_acute_cross_correlation_area: CCTE's Neural Acute Assay for Area of Cross Correlation, Shafer Lab (AID 2284024).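 Also: rat primary cortical neuron networks on 48-well MEA at DIV 13 or 15 with 40 min exposure; area under pooled inter-electrode spike cross-correlation near zero lag as percent change from own baseline; curves fitted for loss of cross-correlation area so actives lower synchrony.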 In short, it runs like this: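 Plates equilibrated 20 min at 37 C, then 40 min baseline was recorded, compound was added (0.03-40 uM), and a further 40 min was recorded. Wells needed ≥10 active electrodes (≥5 spikes/min) on exposure day.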
A short description of assay [3]: CCTE_Shafer_MEA_acute_cross_correlation_HWHM: CCTE's Neural Acute Assay for Cross Correlation at Half Width at Half Maximum, Shafer Lab (AID 2284026).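 Also: percent change per well from pre-dose baseline in spike cross-correlogram half width; hits are a decrease in cross-correlogram half width relative to DMSO.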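 As to outcome: spontaneous network firing of rat primary cortical neurons on multiwell microelectrode arrays.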 Summed up: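 Rat cortical neuron cultures on microelectrode arrays were equilibrated 20 min at 37 C, recorded 40 min at baseline, then 40 min after compound addition (0.03-40 uM, ≥3 wells). Spikes were detected at 8x rms noise after 300-5000 Hz band-pass filtering.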

The nature of assay [4]: CCTE_Shafer_MEA_acute_synchrony_index: CCTE's Neural Acute Assay for Synchrony, Shafer Lab (AID 2284027).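 Also: network synchrony index of spontaneous spiking in primary rat cortical neurons on MEAs; fitted for loss of signal so actives lower synchrony relative to DMSO.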 Summed up: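 Primary rat cortical neurons on 16-electrode MEA wells were recorded 40 min at baseline (DIV 13 or 15) and 40 min after compound (0.03-40 uM) at 37 C. Synchrony index (0-1) expressed as percent change from baseline, versus DMSO.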
Assay [5] in a line: CCTE_Shafer_MEA_dev_firing_rate_mean: CCTE's Neural Network Formation Assay for Mean Firing Rate, Shafer Lab (AID 2284031). Summed up: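 Primary rat cortical neurons on 48-well, 16-electrode MEAs (PEI-coated, laminin at plating), exposed from day 0 with compound renewed at DIV 5 and 9. Spikes recorded DIV 5, 7, 9, 12; well-mean firing rate collapsed to trapezoidal AUC, loss-of-signal vs DMSO.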

Assay [6] in a line: CCTE_Shafer_MEA_dev_per_burst_spike_percent: CCTE's Neural Network Formation Assay for Percent of Spikes in a Burst, Shafer Lab (AID 2284032).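 As to AC50: fitted as a decrease in burst spike percentage below DMSO baseline.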 In short, it runs like this: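 Rat primary cortical neurons on 16-electrode MEA wells, dosed from plating day 0 for 12 days with renewal on DIV 5 and 9; spikes-in-bursts percentage averaged over bursting electrodes, collapsed as AUC across days 5, 7, 9, 12; loss direction versus DMSO.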

The nature of assay [7]: CCTE_Deisenroth_AIME_384WELL_CTox_Active: Cytotoxicity Assessment (CTOX) in CCTE's 384-well Estrogen Receptor Transactivation Assay with AIME metabolic competence (metabolism positive), Deisenroth Lab (AID 2284037; active = hit-call score of the fitted dose curve at least 0.9, where 1 is the maximum;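 also: chemicals first conditioned 2 h by alginate-bound induced rat liver S9 before cells; activity means signal loss indicating cell death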). Summed up:
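Cytotoxicity in VM7Luc4E2 breast cells, 24 hour, measured as protease-substrate fluorescence loss, after 2-hour metabolic conditioning with induced rat hepatic S9 in alginate microspheres. Concentrations 0.002 - 200 uM, 10 points, bidirectional fitting.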

A short description of assay [8]: CCTE_Shafer_MEA_dev_active_electrodes_number: CCTE's Neural Network Formation Assay for Number of Active Electrodes, Shafer Lab (AID 2284040; active = hit-call score of the fitted dose curve at least 0.9, where 1 is the maximum;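 as to AC50: potency for loss of active electrodes versus DMSO so lower counts are hits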). Summed up: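 Rat cortical primary cultures, 1.5 x 10^5 cells/well, PEI-coated MEA, laminin drop. Continuous exposure DIV 0–12; full media/compound change DIV 5, 9. Readout: electrodes with mean firing ≥5 spikes/min; AUC across days; loss vs DMSO.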

A short description of assay [9]: CCTE_Shafer_MEA_dev_burst_rate: CCTE's Neural Network Formation Assay for Burst Rate, Shafer Lab (AID 2284042). In short, it runs like this:
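Exposure ran continuously over 12 days of network development in rat cortical cultures, with compound refreshed during full media changes on DIV 5 and 9. Single-electrode bursts per recording time, well-mean over active electrodes, trapezoidal AUC across days 5–12, fitted downward relative to DMSO.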

Assay [10] can be described thus: CCTE_Shafer_MEA_dev_bursting_electrodes_number: CCTE's Neural Network Formation Assay for Number of Bursting Electrodes, Shafer Lab (AID 2284043; active = hit-call score of the fitted dose curve at least 0.9, where 1 is the maximum;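 as to AC50: potency is for loss of bursting electrodes relative to DMSO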). Summed up:
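Read-out is the per-well number of electrodes bursting at least once every 2 minutes, recorded on days 5, 7, 9 and 12 and collapsed by trapezoidal area under the curve. Cultures were primary rat cortical neurons on MEA plates, treated continuously from plating.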

Assay [11] can be described thus: CCTE_Shafer_MEA_dev_per_burst_interspike_interval: CCTE's Neural Network Formation Assay for Burst Interspike Interval, Shafer Lab (AID 2284044).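 Also: mean spike spacing inside bursts as AUC over recordings on days 5 7 9 12.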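 As to AC50: potency for a decrease of within-burst interspike interval below DMSO level.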 Summed up: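 Neurons from rat cortex plated onto PEI-coated MEA wells with laminin […] at 1.5 x 10^5 cells/well, then treated from day 0. Media and compound fully replaced on DIV 5 and 9. Extracellular spontaneous firing recorded four times; interspike interval per burst summarised as AUC.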

The nature of assay [12]: CCTE_Shafer_MEA_dev_burst_duration_mean: CCTE's Neural Network Formation Assay for Mean Burst Duration, Shafer Lab (AID 2284045). In short, it runs like this: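 Read-out: average first-to-last-spike interval within single-electrode bursts, averaged over bursting electrodes per well, then summarised as area under the curve across days 5, 7, 9 and 12. Developing rat cortical networks were exposed from day 0.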

A short description of assay [13]: CCTE_Shafer_MEA_dev_interburst_interval_mean: CCTE's Neural Network Formation Assay for Mean Interburst Interval, Shafer Lab (AID 2284046).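 Also: well-mean interburst interval of bursting electrodes as AUC over four recording days; curve fitted for decrease in interburst interval relative to DMSO.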 In short, it runs like this:
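Primary rat cortical neurons on PEI-coated 48-well MEA plates (laminin added with cells at plating) (16 electrodes/well), exposed from plating day 0 with renewal at DIV 5 and 9. Mean inter-burst interval averaged over bursting electrodes, AUC across days 5, 7, 9, 12; DMSO baseline.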

A short description of assay [14]: CCTE_Shafer_MEA_dev_inter_network_spike_interval_mean: CCTE's Neural Network Formation Assay for Mean Inter-network Spike Interval, Shafer Lab (AID 2284047).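 As to AC50: potency for a decrease in mean inter-network spike interval below DMSO.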 Summed up: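 Mean time between consecutive network-spike peaks, recorded extracellularly (adaptive spike detection) on DIV 5, 7, 9 and 12, summarized as trapezoidal AUC. Rat cortical cultures on MEAs dosed continuously days 0–12, re-dosed at feeds; loss-of-signal fit relative to DMSO.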

Assay [15] is described as follows: CCTE_Shafer_MEA_dev_network_spike_number: CCTE's Neural Network Formation Assay for Number of Network Spikes, Shafer Lab (AID 2284048).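 Also: synchronized bursts across electrodes counted on days 5 7 9 12 and integrated as AUC.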 Summed up:
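Developing networks of primary rat cortical neurons are treated over 12 days starting at plating, with media and compound fully replaced on DIV 5 and 9. Network spike counts from four recording days are integrated as trapezoidal AUC.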

Assay [16] can be described thus: CCTE_Deisenroth_AIME_384WELL_CTox_Inactive: Cytotoxicity Assessment (CTOX) in CCTE's 384-well Estrogen Receptor Transactivation Assay without AIME metabolic competence (metabolism negative), Deisenroth Lab (AID 2284039; active = hit-call score of the fitted dose curve at least 0.9, where 1 is the maximum;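 also: cell viability via live-cell protease substrate cleaved to fluorescent probe; cells exposed 24 h to medium preincubated 2 h with alginate-water beads without S9; loss of fluorescence signal means loss of viability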). Summed up:
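Fluorescent protease-substrate viability readout after 24 h exposure of VM7Luc4E2 cells to conditioned medium. Chemicals (0.002–200 uM) first sat 2 h over alginate-water beads, no S9. Data fitted bidirectionally, loss of signal meaning viability loss.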

Assay [17] concerns the target Estrogen receptor (Homo sapiens) (UniProt P03372). The assay is described as follows: CCTE_Deisenroth_AIME_384WELL_LUC_Shift: CCTE's 384-well Estrogen Receptor Transactivation Assay with AIME metabolic competence data shift (ERTA luciferase; difference in metabolism positive and negative), Deisenroth Lab (AID 2284041).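 Also: shift is response with S9 minus without S9 so positive means metabolism raised ER signal.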 In short, it runs like this:
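Test chemicals (0.002–200 uM, 10-point) were pre-incubated 2 h with alginate microspheres containing phenobarbital/beta-naphthoflavone-induced male Sprague Dawley rat liver S9 or water, then medium was transferred to VM7Luc4E2 cells for 24 h luciferase readout; shift = S9-positive minus S9-negative normalized response.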

Assay [18] has the same target. Description: CCTE_Deisenroth_AIME_384WELL_LUC_Active: CCTE's 384-well Estrogen Receptor Transactivation Assay with AIME metabolic competence (ERTA luciferase; metabolism positive), Deisenroth Lab (AID 2284030; active = hit-call score of the fitted dose curve at least 0.9, where 1 is the maximum). Summed up: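 AIME metabolism-positive mode: chemicals 0.002 - 200 uM, 2 h with alginate-bound PB/BNF-induced rat S9 → medium to VM7Luc4E2 ERTA, 24 h → luciferase. Positive fit vs 17beta-estradiol; n=4 typical.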

For assay [19] the target is unchanged. The assay is described as follows: CCTE_Deisenroth_AIME_384WELL_LUC_Inactive: CCTE's 384-well Estrogen Receptor Transactivation Assay without AIME metabolic competence (ERTA luciferase; metabolism negative), Deisenroth Lab (AID 2284038; active = hit-call score of the fitted dose curve at least 0.9, where 1 is the maximum;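 also: VM7Luc4E2 breast cells given medium preincubated 2 h with S9-free microspheres; hits raise estrogen receptor luciferase signal so potencies reflect agonists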). Summed up: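 Chemicals (10-point series, 0.002 - 200 uM) were incubated 2 hours with alginate-water microsphere lids lacking S9, then the conditioned medium was transferred to VM7Luc4E2 breast cells for 24 hour. Luciferase induction was read by bioluminescence, fitted upward relative to 17beta-estradiol.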

Where “and” joins values, the source holds several entries; their conditions need not be identical. Equal entries are not always repeated. Results filed as inconclusive are left out. The source holds several records for some structures; these can differ, active in one and inactive in another. Calls of active or inactive are those of the source. The calls were made as follows, unless noted: active = hit-call score of the fitted dose curve at least 0.9, where 1 is the maximum; inactive = score below 0.9.

Sequence of Estrogen receptor (Homo sapiens) (P03372 whole entry, looked up): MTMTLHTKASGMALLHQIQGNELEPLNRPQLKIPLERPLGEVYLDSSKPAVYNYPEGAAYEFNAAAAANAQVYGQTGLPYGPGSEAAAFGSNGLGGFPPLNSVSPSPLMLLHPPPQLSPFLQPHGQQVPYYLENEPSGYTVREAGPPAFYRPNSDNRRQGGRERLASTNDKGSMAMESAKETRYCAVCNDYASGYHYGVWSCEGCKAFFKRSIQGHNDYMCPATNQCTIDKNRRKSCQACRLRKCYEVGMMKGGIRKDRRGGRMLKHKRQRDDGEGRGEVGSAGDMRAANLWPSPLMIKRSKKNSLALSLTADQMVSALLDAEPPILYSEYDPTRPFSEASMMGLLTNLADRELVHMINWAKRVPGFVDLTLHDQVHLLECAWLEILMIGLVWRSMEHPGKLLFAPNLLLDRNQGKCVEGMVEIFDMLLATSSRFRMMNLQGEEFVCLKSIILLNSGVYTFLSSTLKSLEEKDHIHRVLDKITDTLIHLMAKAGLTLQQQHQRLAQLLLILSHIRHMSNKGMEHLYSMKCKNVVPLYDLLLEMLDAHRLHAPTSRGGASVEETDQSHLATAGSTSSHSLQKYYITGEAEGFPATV

`c1ccc(NNc2ccccc2)cc1`: the molecule was called inactive in assay [1] and in [2]. The AC50 in [3] was 29.7 µM (active); in assay [4], 29.6 µM (active).

On to `N#CC(Br)Br`, for which the outcome in assay [1], in [2], in assay [3] and in assay [4] was inactive.

For `COC(=O)Nc1nc2ccccc2[nH]1`, the molecule was classed as inactive in assay [1], in assay [2], in [3], in [4], in [5] and in [6]. Further, the outcome in assay [7], in assay [9], in assay [11], in [12], in assay [13] and in [14] was inactive. The result in [15] was inactive. Further, the AC50 in [8] is 15.3 µM (active); in [10], 12.5 µM (active).

For `CC(C)COC(=O)c1ccccc1C(=O)OCC(C)C`, the call in assay [1], in [2], in [5], in [9], in assay [12] and in [14] was inactive. In addition, the call in assay [15] was inactive. Besides, the AC50 in assay [3] was 5.62 µM (active); in [4] it was 9.02 µM (active); in assay [6] it was 23.1 µM (active); in assay [10] it was 13.8 µM (active); in [11], 23.2 µM (active); in [13], 12.8 µM (active).

In the case of `O=C(N[C@H](c1ccccc1)[C@@H]1CN2CCC1CC2)c1c(Cl)ccc(C(F)(F)F)c1Cl`, the call in assay [1], in assay [2], in assay [4] and in [7] was inactive. Moreover, the AC50 in assay [3] was 18.5 µM (active).

Turning to `CCCCCCCCn1sccc1=O`, the AC50 in assay [1] is 8.61 µM (active); in assay [3] it was 11.5 µM (active); in [4] it was 6.04 µM (active); in assay [7], 196 µM (active); in assay [16], 93.9 µM (active); in [17], 14 µM (active). Also, the molecule was classed as inactive in [2].

`OCCOCCO`: the outcome in [18], in [5], in [6], in [7], in assay [19] and in assay [16] was inactive. Moreover, the molecule was called inactive in assay [8], in assay [9], in assay [10], in [11], in assay [12] and in assay [13]. In addition, the result in [15] was inactive. In addition, the AC50 in assay [14] is 24.5 µM (active).

For the molecule `Cc1ccc([N+](=O)[O-])cc1`, the outcome in assay [18], in assay [7], in assay [19], in assay [16] and in assay [17] was inactive.

Regarding `Nc1ccc(Cl)cc1N`, in [16], the result was inactive.

On to `O=C1CCCO1`, for which the molecule was classed as inactive in [7].

As for `CCOC(=O)[C@]1(c2ccccc2)Oc2ccccc2[C@@H]1N`, the result in [7] and in assay [16] was inactive.

For the molecule `Cc1cc(N=Nc2ccccc2C)ccc1N`, the molecule was classed as inactive in [1] and in assay [2]. Further, the half-maximal activity concentration (AC50) was 30.1 µM (active) in assay [3], 28.7 µM (active) in assay [4], 107 µM (active) in assay [7] and 103 µM (active) in [16].

As to `Nc1ccc(Oc2ccc(N)cc2)cc1`, the result in [7] was inactive.

Regarding `Oc1ccc2ccc3cccc4ccc1c2c34`, the AC50 in assay [7] was 88.4 µM (active). The molecule was called inactive in assay [16].

In the case of `Cc1cccc(N)c1N`, the call in assay [16] was inactive.

`CN(C)C(=O)Nc1ccc(Cl)cc1`: the outcome in assay [7] and in assay [16] was inactive.

Consider `CNC(=O)Oc1cccc2c1OC(C)(C)C2`, for which the AC50 in [18] is 100 µM (active); in assay [6], 15.5 µM (active); in assay [19], 53.8 µM (active); in assay [8] it was 17 µM (active) and 49.6 µM (active); in [17] it was 45.4 µM (active); in assay [10], 15 µM (active) and 76.8 µM (active). Besides, the call in assay [5], in assay [6], in assay [16], in assay [9], in assay [11] and in assay [12] was inactive. The outcome in assay [13], in [14] and in [15] was inactive.

Consider `CCOc1cccc(C2(N3CCN(c4ccccc4)CC3)CCC(C)CC2)c1` (stereo not drawn), for which the molecule was called inactive in [18], in assay [7], in assay [19], in [16] and in assay [17].
